In general, inhibition refers to the relative decrease from the control value, in per cent.

The target in test [1] is 5'-AMP-activated protein kinase catalytic subunit alpha-2 (Homo sapiens) (UniProt P54646). Particulars: at 1 µM.
The target in test [2] is T1, NUAK family SNF1-like kinase 1 (Homo sapiens) (UniProt O60285).
T1 sequence (whole entry): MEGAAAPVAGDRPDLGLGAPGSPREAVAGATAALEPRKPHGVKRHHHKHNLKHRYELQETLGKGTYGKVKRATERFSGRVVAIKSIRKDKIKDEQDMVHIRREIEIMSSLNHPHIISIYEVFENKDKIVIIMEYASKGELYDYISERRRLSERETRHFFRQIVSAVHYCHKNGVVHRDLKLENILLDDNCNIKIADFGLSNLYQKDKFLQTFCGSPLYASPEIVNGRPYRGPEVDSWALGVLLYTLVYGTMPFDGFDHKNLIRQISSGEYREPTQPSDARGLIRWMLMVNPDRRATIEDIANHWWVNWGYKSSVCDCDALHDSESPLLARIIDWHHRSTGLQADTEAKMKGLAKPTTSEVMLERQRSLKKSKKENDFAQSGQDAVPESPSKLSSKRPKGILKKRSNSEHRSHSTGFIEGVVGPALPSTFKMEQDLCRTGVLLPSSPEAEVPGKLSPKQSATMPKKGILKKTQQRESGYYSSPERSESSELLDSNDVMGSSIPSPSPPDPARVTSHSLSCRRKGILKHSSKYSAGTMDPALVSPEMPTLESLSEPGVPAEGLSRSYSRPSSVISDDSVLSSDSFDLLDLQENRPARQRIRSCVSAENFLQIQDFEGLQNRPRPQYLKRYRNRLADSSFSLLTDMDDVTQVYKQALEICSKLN
To be noted: at 0.1 µM.

Test [3] has as its target T1, NUAK family SNF1-like kinase 1 (Homo sapiens). To be noted: at 1 µM.
The target of test [4] is T2, Serine/threonine-protein kinase BRSK1 (Homo sapiens) (UniProt Q8TDC3).
T2 sequence (whole entry): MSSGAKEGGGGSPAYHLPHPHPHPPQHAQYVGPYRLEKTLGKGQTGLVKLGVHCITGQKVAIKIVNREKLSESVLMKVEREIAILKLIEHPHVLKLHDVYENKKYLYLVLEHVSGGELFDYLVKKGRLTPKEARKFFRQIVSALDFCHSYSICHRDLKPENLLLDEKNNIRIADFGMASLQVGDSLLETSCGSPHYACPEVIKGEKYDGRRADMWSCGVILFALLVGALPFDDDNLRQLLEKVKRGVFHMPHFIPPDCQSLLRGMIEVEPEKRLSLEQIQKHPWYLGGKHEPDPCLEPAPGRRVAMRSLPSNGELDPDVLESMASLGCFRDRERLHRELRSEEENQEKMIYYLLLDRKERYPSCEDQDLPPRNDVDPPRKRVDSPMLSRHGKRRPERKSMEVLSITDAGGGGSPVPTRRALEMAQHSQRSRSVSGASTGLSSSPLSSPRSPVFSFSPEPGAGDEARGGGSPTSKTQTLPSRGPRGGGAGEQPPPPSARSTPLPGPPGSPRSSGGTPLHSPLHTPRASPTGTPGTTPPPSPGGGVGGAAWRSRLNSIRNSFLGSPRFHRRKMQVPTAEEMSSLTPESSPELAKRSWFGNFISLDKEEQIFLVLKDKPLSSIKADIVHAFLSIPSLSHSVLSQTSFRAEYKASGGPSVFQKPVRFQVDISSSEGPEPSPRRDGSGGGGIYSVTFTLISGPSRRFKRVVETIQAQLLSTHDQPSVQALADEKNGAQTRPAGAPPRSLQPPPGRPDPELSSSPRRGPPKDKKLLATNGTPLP
To be noted: at 0.1 µM.

For test [5], the target named is T2, Serine/threonine-protein kinase BRSK1 (Homo sapiens). To be noted: at 1 µM.
Test [6] concerns the target T3, Serine/threonine-protein kinase BRSK2 (Homo sapiens) (UniProt Q8IWQ3).
T3 sequence (whole entry): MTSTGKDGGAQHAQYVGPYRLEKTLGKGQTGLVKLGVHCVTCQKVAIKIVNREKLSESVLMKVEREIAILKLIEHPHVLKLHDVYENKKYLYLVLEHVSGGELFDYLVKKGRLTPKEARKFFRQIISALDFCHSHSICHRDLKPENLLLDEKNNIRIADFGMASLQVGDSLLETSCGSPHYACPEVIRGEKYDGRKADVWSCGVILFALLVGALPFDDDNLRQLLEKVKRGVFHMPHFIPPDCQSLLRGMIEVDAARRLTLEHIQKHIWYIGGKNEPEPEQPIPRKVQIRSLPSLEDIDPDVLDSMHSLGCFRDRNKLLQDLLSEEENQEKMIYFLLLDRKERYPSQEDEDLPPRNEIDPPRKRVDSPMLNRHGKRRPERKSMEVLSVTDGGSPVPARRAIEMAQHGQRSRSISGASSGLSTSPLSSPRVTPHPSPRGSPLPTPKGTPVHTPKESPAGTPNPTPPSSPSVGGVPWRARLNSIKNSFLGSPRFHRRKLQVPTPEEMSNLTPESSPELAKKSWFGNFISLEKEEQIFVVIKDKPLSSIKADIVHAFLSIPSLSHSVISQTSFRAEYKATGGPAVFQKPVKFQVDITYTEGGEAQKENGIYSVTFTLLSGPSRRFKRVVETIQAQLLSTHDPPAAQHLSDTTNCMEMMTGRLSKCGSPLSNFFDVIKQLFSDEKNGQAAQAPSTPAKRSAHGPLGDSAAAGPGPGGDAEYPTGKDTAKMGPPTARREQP
Particulars: at 0.1 µM.

Test [7] addresses T3, Serine/threonine-protein kinase BRSK2 (Homo sapiens). To be noted: at 1 µM.
Test [8] deals with Calcium/calmodulin-dependent protein kinase type 1D (Homo sapiens) (UniProt Q8IU85). To be noted: at 0.1 µM.
Chain of Calcium/calmodulin-dependent protein kinase type 1D (Homo sapiens) (Q8IU85 whole entry, looked up): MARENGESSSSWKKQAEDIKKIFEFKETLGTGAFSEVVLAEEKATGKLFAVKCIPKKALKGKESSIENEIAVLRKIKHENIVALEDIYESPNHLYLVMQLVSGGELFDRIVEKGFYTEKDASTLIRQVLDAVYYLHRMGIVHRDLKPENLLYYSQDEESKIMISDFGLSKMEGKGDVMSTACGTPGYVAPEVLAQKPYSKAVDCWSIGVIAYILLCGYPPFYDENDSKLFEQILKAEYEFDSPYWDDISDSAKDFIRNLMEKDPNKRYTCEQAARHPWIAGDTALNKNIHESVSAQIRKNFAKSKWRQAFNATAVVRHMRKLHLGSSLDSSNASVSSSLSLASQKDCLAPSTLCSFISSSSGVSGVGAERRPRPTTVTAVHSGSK
The target is the same in test [9]. To be noted: at 1 µM.
Test [10] concerns the target Calcium/calmodulin-dependent protein kinase type II subunit alpha (Homo sapiens) (UniProt Q9UQM7). Particulars: at 0.1 µM.
The target is the same in test [11]. To be noted: at 1 µM.
The target of test [12] is Calcium/calmodulin-dependent protein kinase type II subunit delta (Homo sapiens) (UniProt Q13557). Particulars: at 0.1 µM.
Chain of Calcium/calmodulin-dependent protein kinase type II subunit delta (Homo sapiens) (Q13557 whole entry): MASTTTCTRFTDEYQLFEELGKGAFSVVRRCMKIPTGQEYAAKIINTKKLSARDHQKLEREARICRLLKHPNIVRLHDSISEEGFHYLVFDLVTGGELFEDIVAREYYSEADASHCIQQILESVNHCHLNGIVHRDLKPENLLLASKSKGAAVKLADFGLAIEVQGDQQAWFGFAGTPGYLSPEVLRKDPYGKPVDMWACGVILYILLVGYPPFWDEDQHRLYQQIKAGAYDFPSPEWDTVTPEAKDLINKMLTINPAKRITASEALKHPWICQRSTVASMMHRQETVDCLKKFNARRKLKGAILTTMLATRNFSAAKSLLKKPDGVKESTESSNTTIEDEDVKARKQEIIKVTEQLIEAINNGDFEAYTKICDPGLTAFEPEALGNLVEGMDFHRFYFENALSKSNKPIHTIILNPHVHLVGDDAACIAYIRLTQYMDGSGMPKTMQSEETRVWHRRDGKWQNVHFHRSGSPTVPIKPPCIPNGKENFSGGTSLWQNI
Test [13] shares this target. To be noted: at 1 µM.
For test [14], the target named is T4, Calcium/calmodulin-dependent protein kinase type IV (Homo sapiens) (UniProt Q16566).
T4 sequence (whole entry): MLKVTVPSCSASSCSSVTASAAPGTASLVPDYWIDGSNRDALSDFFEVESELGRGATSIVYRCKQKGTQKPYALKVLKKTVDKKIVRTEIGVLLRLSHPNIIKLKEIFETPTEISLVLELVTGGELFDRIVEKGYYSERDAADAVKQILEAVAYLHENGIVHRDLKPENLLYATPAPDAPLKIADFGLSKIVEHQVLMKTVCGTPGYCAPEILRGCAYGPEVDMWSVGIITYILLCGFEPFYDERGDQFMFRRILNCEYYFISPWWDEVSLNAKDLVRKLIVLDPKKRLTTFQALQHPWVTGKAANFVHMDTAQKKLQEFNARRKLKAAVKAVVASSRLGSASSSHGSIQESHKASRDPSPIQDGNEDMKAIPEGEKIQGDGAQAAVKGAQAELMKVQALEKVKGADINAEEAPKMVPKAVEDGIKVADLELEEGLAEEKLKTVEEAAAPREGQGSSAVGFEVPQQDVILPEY
Particulars: at 0.1 µM.

Test [15] addresses T4, Calcium/calmodulin-dependent protein kinase type IV (Homo sapiens). To be noted: at 1 µM.
Test [16] deals with T5, Serine/threonine-protein kinase Chk1 (Homo sapiens) (UniProt O14757).
T5 sequence (whole entry): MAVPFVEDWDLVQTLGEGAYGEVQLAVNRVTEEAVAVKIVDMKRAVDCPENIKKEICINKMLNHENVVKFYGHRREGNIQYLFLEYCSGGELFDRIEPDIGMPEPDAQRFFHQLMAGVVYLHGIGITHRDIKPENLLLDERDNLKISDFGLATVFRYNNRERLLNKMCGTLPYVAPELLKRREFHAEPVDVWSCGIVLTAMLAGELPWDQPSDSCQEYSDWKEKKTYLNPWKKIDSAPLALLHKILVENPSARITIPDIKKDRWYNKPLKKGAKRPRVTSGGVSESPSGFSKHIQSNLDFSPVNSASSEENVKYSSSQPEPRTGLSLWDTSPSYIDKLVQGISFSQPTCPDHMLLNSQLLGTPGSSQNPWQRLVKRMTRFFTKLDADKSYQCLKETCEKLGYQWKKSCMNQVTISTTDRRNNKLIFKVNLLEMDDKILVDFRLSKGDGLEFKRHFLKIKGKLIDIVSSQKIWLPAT
Particulars: at 1 µM.

Test [17] addresses Serine/threonine-protein kinase Chk2 (Homo sapiens) (UniProt O96017). To be noted: at 0.1 µM.
Test [18] shares this target. Particulars: at 1 µM.
Test [19] addresses Death-associated protein kinase 1 (Homo sapiens) (UniProt P53355). To be noted: at 0.1 µM.
For test [20], the target named is T5, Serine/threonine-protein kinase Chk1 (Homo sapiens). Particulars: at 0.1 µM.

Chain of Calcium/calmodulin-dependent protein kinase type II subunit alpha (Homo sapiens) (Q9UQM7 whole entry): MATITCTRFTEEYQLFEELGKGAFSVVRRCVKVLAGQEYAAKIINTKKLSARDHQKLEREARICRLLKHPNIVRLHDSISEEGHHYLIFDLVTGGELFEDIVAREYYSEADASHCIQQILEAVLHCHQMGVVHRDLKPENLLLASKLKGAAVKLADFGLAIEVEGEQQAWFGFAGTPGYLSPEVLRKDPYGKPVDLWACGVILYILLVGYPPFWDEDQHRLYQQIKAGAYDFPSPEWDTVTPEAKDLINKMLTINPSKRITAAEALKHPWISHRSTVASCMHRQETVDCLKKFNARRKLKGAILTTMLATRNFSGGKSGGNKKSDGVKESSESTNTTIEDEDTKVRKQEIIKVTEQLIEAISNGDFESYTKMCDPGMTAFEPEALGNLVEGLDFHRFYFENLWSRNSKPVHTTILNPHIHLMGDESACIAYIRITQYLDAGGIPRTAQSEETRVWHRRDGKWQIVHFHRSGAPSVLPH
Chain of Serine/threonine-protein kinase Chk2 (Homo sapiens) (O96017 whole entry): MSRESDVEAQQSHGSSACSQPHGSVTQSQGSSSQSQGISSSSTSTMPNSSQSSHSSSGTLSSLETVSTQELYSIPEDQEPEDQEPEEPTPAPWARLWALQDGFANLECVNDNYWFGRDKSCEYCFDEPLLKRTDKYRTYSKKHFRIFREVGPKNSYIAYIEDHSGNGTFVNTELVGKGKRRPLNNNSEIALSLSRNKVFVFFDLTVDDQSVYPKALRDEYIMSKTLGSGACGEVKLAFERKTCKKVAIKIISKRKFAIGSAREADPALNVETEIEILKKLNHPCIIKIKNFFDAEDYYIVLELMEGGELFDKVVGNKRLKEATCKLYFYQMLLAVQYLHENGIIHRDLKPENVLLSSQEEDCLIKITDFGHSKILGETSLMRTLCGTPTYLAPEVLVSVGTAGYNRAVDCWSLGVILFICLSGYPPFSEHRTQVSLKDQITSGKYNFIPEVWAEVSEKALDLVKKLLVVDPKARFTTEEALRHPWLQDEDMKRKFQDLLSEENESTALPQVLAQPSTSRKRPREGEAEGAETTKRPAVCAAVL
Chain of 5'-AMP-activated protein kinase catalytic subunit alpha-2 (Homo sapiens) (P54646 whole entry, looked up): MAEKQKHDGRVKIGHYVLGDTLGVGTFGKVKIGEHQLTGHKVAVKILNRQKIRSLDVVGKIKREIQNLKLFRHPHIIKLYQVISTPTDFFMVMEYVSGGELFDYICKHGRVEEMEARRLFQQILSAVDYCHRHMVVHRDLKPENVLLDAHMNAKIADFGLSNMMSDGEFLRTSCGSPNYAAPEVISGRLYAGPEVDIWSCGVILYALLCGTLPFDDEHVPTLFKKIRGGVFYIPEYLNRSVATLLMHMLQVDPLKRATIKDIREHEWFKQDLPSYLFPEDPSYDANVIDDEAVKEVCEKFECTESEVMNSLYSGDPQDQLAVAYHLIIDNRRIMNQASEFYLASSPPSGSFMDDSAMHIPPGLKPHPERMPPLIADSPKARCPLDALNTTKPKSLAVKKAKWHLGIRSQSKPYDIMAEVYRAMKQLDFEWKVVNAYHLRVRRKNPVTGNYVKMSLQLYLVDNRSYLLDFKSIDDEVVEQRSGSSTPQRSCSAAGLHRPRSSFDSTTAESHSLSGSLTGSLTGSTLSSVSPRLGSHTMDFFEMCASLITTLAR
Chain of Death-associated protein kinase 1 (Homo sapiens) (P53355 whole entry, looked up): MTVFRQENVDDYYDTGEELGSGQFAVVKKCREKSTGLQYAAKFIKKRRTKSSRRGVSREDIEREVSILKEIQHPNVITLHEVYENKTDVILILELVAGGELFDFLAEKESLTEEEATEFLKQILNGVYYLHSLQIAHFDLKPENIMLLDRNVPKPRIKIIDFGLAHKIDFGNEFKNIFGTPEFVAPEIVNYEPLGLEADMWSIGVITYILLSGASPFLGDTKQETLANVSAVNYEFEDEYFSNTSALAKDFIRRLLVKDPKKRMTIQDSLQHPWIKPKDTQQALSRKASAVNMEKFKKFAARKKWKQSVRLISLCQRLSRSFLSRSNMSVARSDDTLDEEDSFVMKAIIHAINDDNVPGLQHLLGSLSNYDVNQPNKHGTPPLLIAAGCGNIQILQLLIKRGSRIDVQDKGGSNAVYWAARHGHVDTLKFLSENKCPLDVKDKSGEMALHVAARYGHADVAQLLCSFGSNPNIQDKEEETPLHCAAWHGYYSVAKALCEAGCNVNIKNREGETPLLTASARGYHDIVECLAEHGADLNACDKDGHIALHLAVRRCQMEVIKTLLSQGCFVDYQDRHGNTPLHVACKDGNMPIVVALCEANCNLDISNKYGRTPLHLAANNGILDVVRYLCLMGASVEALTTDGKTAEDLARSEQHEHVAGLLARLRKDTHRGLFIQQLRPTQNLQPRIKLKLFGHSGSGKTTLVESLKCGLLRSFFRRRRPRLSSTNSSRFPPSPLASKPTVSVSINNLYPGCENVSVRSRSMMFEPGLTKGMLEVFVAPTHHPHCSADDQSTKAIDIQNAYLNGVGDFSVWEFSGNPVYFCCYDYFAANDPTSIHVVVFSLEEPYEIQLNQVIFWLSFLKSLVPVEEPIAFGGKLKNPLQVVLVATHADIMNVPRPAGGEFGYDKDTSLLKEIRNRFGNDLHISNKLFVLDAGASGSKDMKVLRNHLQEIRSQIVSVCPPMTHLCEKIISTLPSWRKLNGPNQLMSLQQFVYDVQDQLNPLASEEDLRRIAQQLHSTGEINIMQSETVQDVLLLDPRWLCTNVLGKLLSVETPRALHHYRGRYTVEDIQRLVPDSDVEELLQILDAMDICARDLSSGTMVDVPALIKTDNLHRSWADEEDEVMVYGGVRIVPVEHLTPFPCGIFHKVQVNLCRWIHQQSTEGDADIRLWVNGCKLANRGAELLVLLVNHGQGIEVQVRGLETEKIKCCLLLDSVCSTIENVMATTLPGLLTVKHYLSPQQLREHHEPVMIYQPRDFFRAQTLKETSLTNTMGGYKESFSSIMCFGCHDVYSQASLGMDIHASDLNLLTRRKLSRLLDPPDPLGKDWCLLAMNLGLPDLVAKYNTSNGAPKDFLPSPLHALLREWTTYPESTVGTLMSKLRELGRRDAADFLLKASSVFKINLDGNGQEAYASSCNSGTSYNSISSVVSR

In the case of `CCc1cccc(NC(=O)Nc2ccc(Oc3ccc4nc(NC(=O)OC)[nH]c4c3)cc2)c1`, the inhibition in [1] was -0.72%; in [2], 1.37%; in test [3], 4.18%; in [4], 0.6%; in [5], 0.32%; in test [6] it was 3.12%. Besides, the inhibition in test [7] came to 5.96%; in test [8], 0.1%; in test [9] it was 1.18%; in test [10], 4.24%; in [11] it was 3.77%; in test [12] it was 1.51%. Besides, the inhibition in test [13] is 2.63%; in test [14], 0.16%; in test [15], -2.32%; in test [16] it was -6.72%; in test [17], -4.84%; in test [18], -2.63%. The inhibition in [19] is -5.09%.
In the case of `CS(=O)(=O)CCNCc1ccc(-c2ccc3ncnc(Nc4ccc(OCc5cccc(F)c5)c(C(F)(F)F)c4)c3c2)o1`, the inhibition was 3.63% in [1]; 2.03% in test [2]; 0.5% in [3]; -0.9% in [4]; -1.79% in [5]; 1.37% in test [6]. For the same compound, the inhibition in test [7] is 3.52%; in test [8], -0.13%; in test [9], 0.72%; in test [10], 3.67%; in test [11], 3.37%; in [12], 3.17%. For the same compound, the inhibition was 2.68% in test [13]; 0.52% in [14]; -0.06% in test [15]; 8.99% in [20]; 11.5% in test [16]; 6.84% in [17]. The inhibition turned out to be 7.75% in test [18] and 11.7% in test [19].
In the case of `CCn1c(-c2nonc2N)nc2c(C#CC(C)(C)O)nc(CN3CCCC3)cc21`, the inhibition in test [1] is 6.62%; in [2] it was -8.68%; in test [3], 2.69%; in [4] it was 0.47%; in test [5] it was 2.17%; in test [6], 1.38%. The inhibition was 3.23% in test [7]; 1.23% in [8]; 2.08% in [9]; -0.97% in test [10]; 0.03% in test [11]; -0.33% in test [12]. Also, the inhibition in test [13] was 1.82%; in [14], -3.55%; in test [15], 1.55%; in [16], -2.45%; in test [17] it was -1.49%; in test [18], 0.49%. In addition, the inhibition in [19] stood at 0.05%.
Consider `c1cnn2ncc(-c3ccnc(Nc4ccc5c(c4)OCCO5)n3)c2c1`, for which the inhibition in test [1] is 12.6%; in [2], 52.8%; in test [3] it was 83.2%; in test [4] it was 0.46%; in [5] it was 6.78%; in test [6] it was 2.51%. In addition, the inhibition was 9.28% in test [7]; 1.5% in [8]; 5.85% in [9]; 5.45% in [10]; 15.3% in [11]; 7.61% in test [12]. In addition, the inhibition in test [13] came out at 35.7%; in test [14] it was 0.39%; in [15], 1.89%; in [20], 0.16%; in test [16] it was 6.81%; in [17], 2.96%. For the same compound, the values for the inhibition in test [18] and in test [19] were 9.21% and 3.38%, respectively.

The values above are taken from ChEMBL document CHEMBL1961873, “Compounds: GSK PKIS; Assays: Nanosyn kinase panel” (2012).
